This passage reports composite z-score and z-score results from PubChem BioAssay.

Assay [1] concerns Plasmodium falciparum Sir2 (PF13_0152, Sir2A). Nature of the assay: pfSir2 binders on small-molecule microarrays, primary screen, biochemical, small-molecule microarray, 635 nm fluorescence (AID 1098).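 Note: score merges spot fluorescence intensity with its signal-to-noise ratio.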 Particulars: small-molecule microarray binding, fluorescence 635 nm; higher = more signal.
The nature of assay [2]: small-molecule microarray binders of probe aDKK1, primary screen, biochemical, biotinylated probe, 635/667 nm fluorescence (AID 1099).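 Note: score merges 667nm spot fluorescence with signal to noise across triplicate slides.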 Particulars: higher = more signal.
The nature of assay [3]: small-molecule microarray binders of probe aCHRDL2, primary screen, biochemical, biotinylated probe, 635/667 nm fluorescence (AID 1100). Particulars: higher = more signal.
The nature of assay [4]: splicing luciferase reporter signal modulators, primary screen, spliceosome inhibition project, cell-based, HEK293, splice +/- reporter (AID 1101).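 Note: HEK293 cells carrying a splicing-competent luciferase reporter gene; test concentration not given here.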 Particulars: luminescence, 24 h, higher = more signal, called active from +8 up or from −8 down. For orientation: A reporter such as luciferase makes a cellular process visible.
In assay [5] the target is Fibroblast growth factor 10 (Homo sapiens) (UniProt O15520). Nature of the assay: FGF10 binders on small-molecule microarrays, primary screen, biochemical, small-molecule microarray, 635 nm fluorescence (AID 1102). Particulars: FGF10 binding, fluorescence 635 nm, higher = more signal.
Assay [6] deals with glycogen synthase kinase-3 (GSK3A per assay name; protocol says GSK3B). Nature of the assay: GSK3 binders on small-molecule microarrays, primary screen, biochemical, small-molecule microarray, 635 nm fluorescence, GSK3A (AID 1103). Note: the record names both GSK3A and GSK3B. Particulars: small-molecule microarray binding, fluorescence 635 nm; higher = more signal.
In assay [7] the target is Epidermal growth factor receptor (Homo sapiens) (UniProt P00533). Nature of the assay: EGFR binders on small-molecule microarrays, primary screen, biochemical, small-molecule microarray, 635 nm fluorescence (AID 1104).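 Note: score merges 667 nm emission intensity with spot signal to noise over triplicate slides.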 Particulars: EGFR binding, higher = more signal.
The target of assay [8] is Follistatin-related protein 3 (Homo sapiens) (UniProt O95633). Nature of the assay: FSTL3 binders on small-molecule microarrays, primary screen, biochemical, small-molecule microarray, 635 nm fluorescence (AID 1105).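 Note: score merges emission near 667 nm and signal to noise per printed spot across three slides.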 Particulars: FSTL3 binding, higher = more signal.
Assay [9] concerns the target Dickkopf-related protein 1 (Homo sapiens) (UniProt O94907). Nature of the assay: DKK1 binders on small-molecule microarrays, primary screen, biochemical, small-molecule microarray, 635 nm fluorescence scan (AID 1106).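 Note: score merges emission near 667 nm with signal to noise over three replicate slides.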 Particulars: DKK1 binding, higher = more signal.
In assay [10] the test system is Inhibin beta A chain (activin A). Nature of the assay: INHBA (activin A) binders on microarrays, primary screen, biochemical, small-molecule microarray, 635 nm fluorescence scan (AID 1107).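 Note: mouse activin A protein probed at 4.33 µg/mL on printed slides; score merges bound-protein fluorescence near 667 nm with spot signal-to-noise.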 Particulars: small-molecule microarray binding, higher = more signal.
In assay [11] the test system is Human papillomavirus type 1a protein E7 (residues 44-93). Nature of the assay: HPV1a E7 fragment binders on microarrays, primary screen, biochemical, small-molecule microarray, residues 44-93, 635 nm fluorescence (AID 1108).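 Note: E7 fragment applied at 1 µg/mL in TBST for 1 h at 4 C; score combines spot fluorescence with its signal to noise ratio.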 Particulars: small-molecule microarray binding, fluorescence 635 nm; higher = more signal.
A short description of assay [12]: modulators of HCV replicon luciferase signal, primary screen, HCV replication inhibitor project, Huh7 cells, luciferase reporter (AID 1109).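 Note: huh7 hepatoma cells harbouring a luciferase neomycin HCV replicon reporter; luciferase luminescence as measure of HCV replicon replication; test concentration not given here.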 Particulars: 48 h, higher = more signal. In general terms: A replicon is a self-replicating genome or part of one, used to study replication in cells.
In assay [13] the target is Left-right determination factor 2 (Homo sapiens) (UniProt O00292). Nature of the assay: LEFTY2 binders on small-molecule microarrays, primary screen, biochemical, small-molecule microarray, 635 nm fluorescence scan (AID 1110). Particulars: LEFTY2 binding, higher = more signal.
Assay [14] concerns the target Calmodulin-1 (Homo sapiens) (UniProt P0DP23). Nature of the assay: CALM1 binders on microarrays, EGTA buffer, profiling panel, biochemical, small-molecule microarray, Cy5-labelled CALM1 (AID 1111).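 Note: labelled calmodulin applied in Tris saline Tween buffer holding calcium plus EGTA and DTT.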 Particulars: Cy5-CALM1 binding fluorescence, higher = more signal.
Assay [15] shares this target. Nature of the assay: calcium-bound CALM1 binders on microarrays, profiling panel, artefact control for SMM control-protein annotation, biochemical, small-molecule microarray, Cy5-labelled CALM1, plus calcium (AID 1112).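 Note: score merges spot fluorescence with signal to noise from triplicate slides.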 Particulars: Cy5-CALM1 binding fluorescence, higher = more signal.
The nature of assay [16]: small-molecule microarray binders of probe aWnt5a, primary screen, biochemical, biotinylated probe, 635/667 nm fluorescence (AID 1113).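 Note: score merges 667 nm fluorescence intensity with signal-to-noise per printed feature.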 Particulars: higher = more signal.
Assay [17] is described as follows: small-molecule microarray binders of probe aShh, primary screen, biochemical, biotinylated probe, 635/667 nm fluorescence (AID 1114).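 Note: probe is biotin-labelled aShh protein from a stem cell growth factor screen; measures binding of labelled protein to compounds printed on the slide; score merges feature fluorescence at 667 nm with signal-to-noise.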 Particulars: higher = more signal.
The nature of assay [18]: small-molecule microarray binders of probe aNog, primary screen, biochemical, biotinylated probe, 635/667 nm fluorescence (AID 1115).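 Note: probe is biotinylated aNog protein used at 0.15 µg/mL for 1 h at 4 C; z-score combines 667 nm fluorescence of each spot with its signal to noise.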 Particulars: higher = more signal.
Assay [19] deals with Torsin-1A-interacting protein 1 (Homo sapiens) (UniProt Q5JTV8). Nature of the assay: LAP1 binders from COS7 cell lysate, primary screen, small-molecule microarray, 635/667 nm fluorescence (AID 1116). Particulars: COS7-hLAP1 lysate binding, 635 nm fluorescence, higher = more signal.
The target in assay [20] is Alpha-bungarotoxin (Bungarus multicinctus) (UniProt P60615). Nature of the assay: alpha-bungarotoxin binders on microarray, profiling panel, artefact control for SMM control protein annotation, biochemical, small-molecule microarray, Alexa647 label, 635/667 nm fluorescence (AID 1117). Particulars: alpha-BTX-A647 binding fluorescence, higher = more signal.

Structures are written as SMILES. Activity calls are given as the source filed them.

Chain of Fibroblast growth factor 10 (Homo sapiens) (O15520 whole entry, looked up): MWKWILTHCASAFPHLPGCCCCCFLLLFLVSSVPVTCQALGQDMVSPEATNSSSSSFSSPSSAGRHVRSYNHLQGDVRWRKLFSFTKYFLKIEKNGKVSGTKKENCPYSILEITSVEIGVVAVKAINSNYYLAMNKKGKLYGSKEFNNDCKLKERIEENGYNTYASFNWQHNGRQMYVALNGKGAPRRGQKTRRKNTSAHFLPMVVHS
Chain of Alpha-bungarotoxin (Bungarus multicinctus) (P60615 whole entry, looked up): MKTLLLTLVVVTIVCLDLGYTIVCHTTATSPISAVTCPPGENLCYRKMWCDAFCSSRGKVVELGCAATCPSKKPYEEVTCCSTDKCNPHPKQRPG
Chain of Left-right determination factor 2 (Homo sapiens) (O00292 whole entry, looked up): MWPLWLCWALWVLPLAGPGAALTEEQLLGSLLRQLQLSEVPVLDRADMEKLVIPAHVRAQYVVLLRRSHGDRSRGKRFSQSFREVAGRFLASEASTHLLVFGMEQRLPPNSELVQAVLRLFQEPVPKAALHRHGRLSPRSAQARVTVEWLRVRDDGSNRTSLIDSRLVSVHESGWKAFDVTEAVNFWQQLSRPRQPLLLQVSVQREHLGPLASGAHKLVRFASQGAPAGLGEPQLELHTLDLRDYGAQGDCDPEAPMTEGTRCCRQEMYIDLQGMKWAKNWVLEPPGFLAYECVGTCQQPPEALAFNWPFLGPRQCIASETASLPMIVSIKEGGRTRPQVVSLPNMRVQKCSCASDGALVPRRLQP
Chain of Torsin-1A-interacting protein 1 (Homo sapiens) (Q5JTV8 whole entry, looked up): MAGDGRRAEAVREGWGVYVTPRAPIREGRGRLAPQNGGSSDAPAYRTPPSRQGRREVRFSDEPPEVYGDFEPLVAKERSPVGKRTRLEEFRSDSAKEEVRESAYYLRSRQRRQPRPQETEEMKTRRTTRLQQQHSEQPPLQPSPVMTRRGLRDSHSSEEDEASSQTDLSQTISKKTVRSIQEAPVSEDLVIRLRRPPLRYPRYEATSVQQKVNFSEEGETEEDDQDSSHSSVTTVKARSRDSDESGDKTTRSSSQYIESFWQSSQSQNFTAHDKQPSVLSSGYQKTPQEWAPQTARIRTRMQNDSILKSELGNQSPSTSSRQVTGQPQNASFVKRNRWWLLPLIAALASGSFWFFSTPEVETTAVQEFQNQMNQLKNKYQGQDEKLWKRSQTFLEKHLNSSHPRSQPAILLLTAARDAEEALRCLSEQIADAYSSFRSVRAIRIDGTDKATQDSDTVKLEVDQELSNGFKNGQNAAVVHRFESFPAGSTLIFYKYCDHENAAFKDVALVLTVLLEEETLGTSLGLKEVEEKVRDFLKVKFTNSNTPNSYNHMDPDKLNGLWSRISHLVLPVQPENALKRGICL
Chain of Follistatin-related protein 3 (Homo sapiens) (O95633 whole entry, looked up): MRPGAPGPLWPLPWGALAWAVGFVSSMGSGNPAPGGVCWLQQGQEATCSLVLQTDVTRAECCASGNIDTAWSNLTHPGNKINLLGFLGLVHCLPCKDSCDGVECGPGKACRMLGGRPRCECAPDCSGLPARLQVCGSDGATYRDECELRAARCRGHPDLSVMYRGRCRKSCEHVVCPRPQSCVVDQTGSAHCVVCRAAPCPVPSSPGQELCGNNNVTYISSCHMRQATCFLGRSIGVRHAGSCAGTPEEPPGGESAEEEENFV
Chain of Dickkopf-related protein 1 (Homo sapiens) (O94907 whole entry, looked up): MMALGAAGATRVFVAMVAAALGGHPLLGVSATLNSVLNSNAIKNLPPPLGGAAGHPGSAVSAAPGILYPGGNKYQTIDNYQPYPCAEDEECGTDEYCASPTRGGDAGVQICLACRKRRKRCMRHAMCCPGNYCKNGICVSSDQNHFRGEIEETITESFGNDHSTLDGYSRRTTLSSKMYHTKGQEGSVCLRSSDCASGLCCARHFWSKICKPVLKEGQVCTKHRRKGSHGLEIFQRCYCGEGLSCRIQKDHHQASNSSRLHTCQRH
Chain of Epidermal growth factor receptor (Homo sapiens) (P00533 whole entry, looked up): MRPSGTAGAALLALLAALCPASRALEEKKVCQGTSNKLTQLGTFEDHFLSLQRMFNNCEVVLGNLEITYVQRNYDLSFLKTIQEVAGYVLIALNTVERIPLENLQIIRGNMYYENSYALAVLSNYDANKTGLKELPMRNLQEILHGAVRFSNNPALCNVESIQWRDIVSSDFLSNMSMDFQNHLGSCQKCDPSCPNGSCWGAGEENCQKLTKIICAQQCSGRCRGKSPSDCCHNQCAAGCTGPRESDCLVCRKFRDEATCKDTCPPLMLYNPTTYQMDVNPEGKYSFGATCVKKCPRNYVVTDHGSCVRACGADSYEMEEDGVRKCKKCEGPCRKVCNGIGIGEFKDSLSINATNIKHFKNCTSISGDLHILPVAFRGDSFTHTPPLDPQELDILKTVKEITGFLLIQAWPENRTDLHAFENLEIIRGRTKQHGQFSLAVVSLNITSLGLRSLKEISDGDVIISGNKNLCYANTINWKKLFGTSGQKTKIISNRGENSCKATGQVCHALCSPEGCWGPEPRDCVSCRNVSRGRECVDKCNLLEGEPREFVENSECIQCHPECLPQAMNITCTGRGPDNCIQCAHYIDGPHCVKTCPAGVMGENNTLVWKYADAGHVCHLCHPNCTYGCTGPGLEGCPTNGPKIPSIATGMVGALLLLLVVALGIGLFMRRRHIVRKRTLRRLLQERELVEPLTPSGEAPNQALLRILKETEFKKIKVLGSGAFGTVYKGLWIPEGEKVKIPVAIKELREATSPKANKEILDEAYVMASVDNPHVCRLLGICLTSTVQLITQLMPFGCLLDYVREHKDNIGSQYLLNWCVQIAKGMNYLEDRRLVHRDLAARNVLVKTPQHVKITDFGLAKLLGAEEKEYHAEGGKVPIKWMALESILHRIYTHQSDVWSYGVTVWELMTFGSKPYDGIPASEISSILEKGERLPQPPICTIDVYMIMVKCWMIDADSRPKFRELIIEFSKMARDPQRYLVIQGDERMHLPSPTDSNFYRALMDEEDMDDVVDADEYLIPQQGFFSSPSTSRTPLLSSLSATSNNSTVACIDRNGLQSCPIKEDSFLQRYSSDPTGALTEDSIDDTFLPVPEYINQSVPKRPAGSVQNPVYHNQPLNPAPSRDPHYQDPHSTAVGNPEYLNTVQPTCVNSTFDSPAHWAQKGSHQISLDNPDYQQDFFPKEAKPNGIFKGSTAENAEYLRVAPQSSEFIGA

`COc1ccc(O[C@H]2C=C[C@@H](c3ccccc3)O[C@@H]2CO)cc1`: the composite z-score in [1] was 0.281; in assay [2], -0.227; in assay [3], -0.116; in assay [5] it was 0.194; in assay [6], 0.207; in [7], 0.731. Moreover, the composite z-score in assay [8] was 0.318; in assay [9], 0.485; in [10] it was 0.622; in assay [11], -0.438; in [13], 0.213; in assay [14], -0.329. Besides, the composite z-score in assay [15] is -0.643; in assay [16], -0.148; in assay [17] it was 0.0278; in [18] it was 0.041; in [19] it was 0.171; in [20] it was 0.441. The results for the z-score in assay [4] and in assay [12] were -0.752 (inactive) and 0.231, respectively.

As for `CC(CCN1CCc2nc(-c3ccccc3)c(-c3ccccc3)cc2C1)=NOC(C)CN1CCCc2nc(C)c(C)cc21` (stereo not given), the composite z-score was 0.934 in assay [1]; 0.196 in [2]; -0.218 in [3]; 0.942 in [5]; 1.02 in [6]; 0.603 in assay [7]. The composite z-score is 1.02 in assay [8]; 0.732 in [9]; 0.858 in assay [10]; 1.39 in assay [11]; 0.848 in assay [13]; 0.637 in [14]. The composite z-score was -0.0431 in assay [15]; 0.0017 in [16]; 0.267 in [17]; 0.378 in assay [18]; 0.825 in [19]; 1.03 in assay [20]. The z-score was 1.12 (inactive) in assay [4] and -3.08 in assay [12].

Regarding `C=CC[C@@H]1C=C[C@H](ON=C2C[C@@H](O)[C@@H](O)[C@@H]3[C@@H]4C(=O)N(CC)C(=O)[C@@H]4CC[C@@H]23)[C@@H](CO)O1`, the composite z-score in [1] is -0.487; in assay [2], -0.428; in assay [3], -0.562; in assay [5], 0.156; in assay [6], -0.653; in assay [7], -0.0239. Besides, the composite z-score in assay [8] was -0.339; in assay [9], 0.106; in assay [10] it was 0.535; in assay [11] it was -0.573; in assay [13], 0.13; in assay [14], -0.758. The composite z-score is -0.777 in assay [15]; -0.131 in [16]; 0.116 in assay [17]; 0.0541 in assay [18]; -0.164 in [19]; -1.03 in [20]. The z-score was -1.2 (inactive) in [4] and 0.0355 in [12].

`CCC1=NOC(CCC2CC(OC(=O)NCc3cccc4c3OCO4)CC3(CCCC(COC(=O)NCCc4ccc(Cl)cc4)O3)O2)C1` (stereo not given): the composite z-score in [1] was 0.354; in assay [2] it was -0.0936; in assay [3], -0.341; in assay [5] it was 1.41; in [6], 0.173; in assay [7], -0.0917. The composite z-score in [8] is 0.147; in assay [9] it was 0.119; in assay [10], 0.0081; in assay [11], 0.916; in assay [13] it was 0.304; in assay [14], -0.257. The composite z-score in [15] was -0.532; in assay [16], -0.142; in [17], -0.16; in [18] it was -0.402; in assay [19], -0.342; in assay [20] it was -0.148. The z-score in assay [4] was 0.116 (inactive); in assay [12], -0.0374.

Regarding `CC(=O)OC[C@H]1O[C@H](CC=NO[C@@H](C)c2cn([C@H](CO)Cc3ccccc3)nn2)C=C[C@@H]1OC(C)=O`, the composite z-score was 0.775 in assay [1]; 0.101 in [2]; -0.624 in [3]; 1.07 in assay [5]; 0.517 in assay [6]; 0.387 in assay [7]. In addition, the composite z-score is 1.06 in [8]; 1.05 in assay [9]; -0.383 in assay [10]; 0.949 in [11]; 0.656 in [13]; -0.16 in [14]. Also, the composite z-score in [15] was -0.174; in assay [16], -0.176; in assay [17], 0.194; in assay [18], 0.158; in [19], 1.03; in [20], 1.56. Further, the z-score is -1.54 (inactive) in assay [4] and -1.02 in [12].

In the case of `CCOC(=O)[C@H](Cc1ccccc1)NC(=O)CCC1CC(OC(=O)NCCc2ccc(F)cc2)CC2(CCCC(COC(=O)NCCOc3ccccc3)O2)O1` (stereo not given in full), the composite z-score in [1] is 0.87; in [2], -0.119; in assay [3], -0.442; in assay [5] it was 0.979; in [6], 1.28; in assay [7], 0.597. Further, the composite z-score in assay [8] was 1.31; in [9], 1.05; in assay [10], -0.155; in assay [11] it was 1.4; in assay [13] it was 0.701; in assay [14], 0.483. Further, the composite z-score in [15] is -0.296; in assay [16], -0.0721; in assay [17], -0.0709; in assay [18], -0.28; in assay [19], 0.306; in assay [20], 0.472. The z-score in assay [4] is -0.421 (inactive); in [12], -1.05.
